Test [1] in a line: qHTS assay to identify small molecule agonists of the peroxisome proliferator-activated receptor delta (PPARd) signaling pathway - cell viability counter screen (AID 743211). Further: nearly all actives have a fitted effect of over 55% in size. Further: potency means the concentration at half of the fitted maximal effect. Summed up:
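In the same wells used for beta-lactamase reporter measurement, cytotoxicity is scored by CellTiter-Glo. HEK293H PPARd-bla cells receive compound for 17 h at 37C following a 5 h settling period.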

In test [2] the target is Peroxisome proliferator-activated receptor delta (Homo sapiens) (UniProt Q03181). Briefly: qHTS assay to identify small molecule agonists of the peroxisome proliferator-activated receptor delta (PPARd) signaling pathway (AID 743212; calls by dose curve). Summed up: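 Read-out: beta-lactamase FRET fluorescence after 2 h room-temperature incubation with LiveBLAzer B/G substrate. Cells were HEK293H carrying a UAS-bla reporter for PPARd, treated at 37 C with DMSO-dissolved compounds.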
Sequence of Peroxisome proliferator-activated receptor delta (Homo sapiens) (Q03181 whole entry, looked up): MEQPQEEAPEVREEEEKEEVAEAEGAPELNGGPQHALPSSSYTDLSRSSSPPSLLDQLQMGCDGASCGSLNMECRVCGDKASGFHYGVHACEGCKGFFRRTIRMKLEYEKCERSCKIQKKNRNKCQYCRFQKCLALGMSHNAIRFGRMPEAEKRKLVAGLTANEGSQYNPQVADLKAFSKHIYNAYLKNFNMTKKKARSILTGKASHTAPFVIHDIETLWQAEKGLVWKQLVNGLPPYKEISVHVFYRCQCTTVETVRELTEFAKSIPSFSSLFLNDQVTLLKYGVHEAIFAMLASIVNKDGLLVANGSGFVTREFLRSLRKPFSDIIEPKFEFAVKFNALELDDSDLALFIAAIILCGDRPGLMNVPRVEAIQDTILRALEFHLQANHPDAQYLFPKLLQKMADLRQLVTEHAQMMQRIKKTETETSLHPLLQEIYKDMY

A short description of test [3]: qHTS assay to identify small molecule antagonists of the peroxisome proliferator-activated receptor delta (PPARd) signaling pathway - cell viability counter screen (AID 743213). Further: nearly all actives have a fitted effect of over 50% in size. Further: potency means the concentration at half of the fitted maximal effect. Summed up:
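PPARd-bla HEK293H cells were treated with compounds plus agonist L165041 (300 nM final) for 17 h at 37 C. Viability was then read in the same wells by CellTiter-Glo luminescence after 30 min at room temperature.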

In test [4] the target is Peroxisome proliferator-activated receptor delta (Homo sapiens) (UniProt Q03181). Briefly: qHTS assay to identify small molecule antagonists of the peroxisome proliferator-activated receptor delta (PPARd) signaling pathway (AID 743215; active means well fitted inhibition curve with a large enough effect in the signal ratio in the repeat runs, not every such curve was filed as active; the % refers to the signal ratio;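 further: cells stimulated with agonist L165041 at 300 nM final during compound exposure; series mostly up to about 62 µM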). Summed up: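 Cells: HEK293H with a UAS-driven beta-lactamase reporter responsive to PPARd. Compounds were co-added with L165041 (300 nM, final) and incubated 17 h at 37 C before a 2 h room-temperature FRET substrate step and fluorescence reading.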

Test [5] is described as follows: qHTS assay to identify small molecule agonists of the farnesoid-X-receptor (FXR) signaling pathway - cell viability counter screen (AID 743218). Further: nearly all actives have a fitted effect of over 45% in size. Further: potency means the concentration at half of the fitted maximal effect. Summed up:
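Cells were seeded, left 5 h at 37 C and 5% CO2, then dosed with compound in DMSO for 16 h. After the beta-lactamase FRET read, CellTiter-Glo was added and luminescence measured 30 min later.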

Test [6] concerns the target Bile acid receptor (Homo sapiens) (UniProt Q96RI1). Briefly: qHTS assay to identify small molecule agonists of the farnesoid-X-receptor (FXR) signaling pathway (AID 743220; active means well fitted activation curve with a large enough effect in the signal ratio in the repeat runs, not every such curve was filed as active; the % refers to the signal ratio). A digest of the protocol:
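FXR-UAS-bla HEK 293T cells carrying a UAS-driven beta-lactamase reporter were plated for 5 h at 37C/5% CO2, then exposed to DMSO-dissolved Tox21 10K compounds for 16 h at 37C. A LiveBLAzer B/G FRET substrate was loaded for 2 h at room temperature before fluorescence reading.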

Test [7] can be described thus: qHTS assay to identify small molecule antagonists of the farnesoid-X-receptor (FXR) signaling pathway - cell viability counter screen (AID 743221; active means well fitted cell-killing curve with a large enough effect in the repeat runs, not every such curve was filed as active; further: nearly all actives have a fitted effect of over 50% in size). A digest of the protocol: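 Here viability was scored by luminescence after CellTiter-Glo addition to wells already read for beta-lactamase. Prior treatment: compound plus CDCA (50 uM final), 16 h, 37 C, HEK 293T FXR-bla cells.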

Test [8] deals with Vitamin D3 receptor (Homo sapiens) (UniProt P11473). The test is described as follows: qHTS assay to identify small molecule agonists of the vitamin D receptor (VDR) signaling pathway (AID 743222; calls by dose curve). Summed up:
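Cells carrying a VDR-driven beta-lactamase reporter are seeded at 2,000 per well and rested 4 h. Compounds in DMSO are added for 16 h at 37C, and FRET substrate fluorescence is measured after 2 h at room temperature.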

Test [9] has the same target. Briefly: qHTS assay to identify small molecule antagonists of the vitamin D receptor (VDR) signaling pathway (AID 743223; active means well fitted inhibition curve with a large enough effect in the signal ratio in the repeat runs, not every such curve was filed as active; the % refers to the signal ratio; further: potency means the concentration at half of the fitted maximal effect). A digest of the protocol:
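Inhibition of agonist-driven VDR signalling is scored in VDR-bla cells: 3 nM final 1alpha,25-dihydroxyvitamin D3 plus compound, 16 h at 37C, then beta-lactamase detection by FRET substrate fluorescence after 2 h.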

The nature of test [10]: qHTS assay to identify small molecule agonists of the vitamin D receptor (VDR) signaling pathway - cell viability counter screen (AID 743224). Further: nearly all actives have a fitted effect of over 50% in size. Further: potency means the concentration at half of the fitted maximal effect. Summed up: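 Cells: VDR-bla, 2,000/well, settled 4 h. Treatment: compounds in DMSO, 16 h, 37C/5% CO2. Readout: CellTiter-Glo luminescence after 30 min RT.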
Test [11] in a line: qHTS assay to identify small molecule antagonists of the vitamin D receptor (VDR) signaling pathway - cell viability counter screen (AID 743225). Further: nearly all actives have a fitted effect of over 50% in size. Further: potency means the concentration at half of the fitted maximal effect. A digest of the protocol:
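Compounds were pinned onto VDR-bla HEK 293T cells together with 1-alpha,25-dihydroxyvitamin D3 at 3 nM final. After 16 h at 37C and 5% CO2 plus the reporter readout, cell viability was measured by CellTiter-Glo luminescence (30 min, room temperature).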

Test [12] is described as follows: qHTS assay to identify small molecule agonists of the NFkB signaling pathway - cell viability counter screen (AID 1159515; calls by dose curve; further: nearly all actives have a fitted effect of over 55% in size; further: potency means the concentration at half of the fitted maximal effect). A digest of the protocol:
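Cells are seeded (2,000 NFkB-bla ME-180 per well), rested overnight, and dosed with DMSO-dissolved compounds for 5 hr at 37 C. Viability is then read by CellTiter-Glo luminescence after 30 min at room temperature.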

Test [13] in a line: qHTS assay to identify small molecule agonists of the endoplasmic reticulum stress response signaling pathway (AID 1159516; active means well fitted activation curve with a large enough effect in the signal ratio in the repeat runs, not every such curve was filed as active; the % refers to the signal ratio). A digest of the protocol:
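Cells are seeded at 1,500 per well and incubated overnight. Compounds in DMSO are added for 5 hr at 37 C, then beta-lactamase FRET substrate for 2 hr at room temperature, and fluorescence at 460 and 530 nm is measured.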

Test [14] in a line: qHTS assay to identify small molecule agonists of the endoplasmic reticulum stress response signaling pathway - cell viability counter screen (AID 1159517; calls by dose curve; further: nearly all actives have a fitted effect of over 50% in size; further: potency means the concentration at half of the fitted maximal effect). Summed up:
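Steps: seed 1,500 ESRE-bla HeLa cells per well; incubate overnight at 37 C, 5% CO2; add compounds in DMSO for 5 hr; run FRET substrate 2 hr RT; add CellTiter-Glo, wait 30 min, read luminescence.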

A short description of test [15]: qHTS assay to identify small molecule antagonists of the retinoid-related orphan receptor gamma (ROR-gamma) signaling pathway - cell viability counter screen (AID 1159520). Further: nearly all actives have a fitted effect of over 50% in size. Further: potency means the concentration at half of the fitted maximal effect. Summed up:
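Tet-on ROR gamma CHO cells were given compounds for 2 hr, then doxycycline hyclate at 1 uM final, and incubated 16 hr at 37 C. Viability was measured as ATP content by CellTiter-Glo luminescence.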

The target of test [16] is Nuclear receptor ROR-gamma (Homo sapiens) (UniProt P51449). Briefly: qHTS assay to identify small molecule antagonists of the retinoid-related orphan receptor gamma (ROR-gamma) signaling pathway (AID 1159521; further: nearly all actives have a fitted effect of over 50% in size; further: potency means the concentration at half of the fitted maximal effect). A digest of the protocol: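 Test compounds were applied to Tet-on RORγ CHO cells 2 h ahead of doxycycline hyclate (1 uM final). Luciferase reporter activity was quantified by luminescence after 16 h at 37 C and 5% CO2.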

The nature of test [17]: qHTS assay to identify small molecule agonists of the AP-1 signaling pathway - cell viability counter screen (AID 1159525; calls by dose curve; further: nearly all actives have a fitted effect of over 55% in size; further: potency means the concentration at half of the fitted maximal effect). A digest of the protocol:
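Same-well cytotoxicity counter screen of the Tox21 10K library in ME-180 cells. The readout is ATP-dependent luminescence after 5 h compound treatment. Data are normalised to DMSO and tetra n-octyl ammonium bromide controls.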

Test [18] in a line: qHTS assay to identify small molecule agonists of the AP-1 signaling pathway (AID 1159526; calls by dose curve).
For test [19], the target named is Retinoic acid receptor RXR-alpha (Homo sapiens) (UniProt P19793). Briefly: qHTS assay to identify small molecule agonists of the RXR signaling pathway (AID 1159527; calls by dose curve; further: nearly all actives have a fitted effect of over 35% in size). Summed up:
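Using 9-cis retinoic acid as the reference agonist, chemicals were tested in HEK 293T cells […] for 16 hr; substrate loading lasted 2 hr at room temperature.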

In test [20] the target is Bile acid receptor (Homo sapiens) (UniProt Q96RI1). Briefly: qHTS assay to identify small molecule antagonists of the farnesoid-X-receptor (FXR) signaling pathway (AID 743217; active means well fitted inhibition curve with a large enough effect in the signal ratio in the repeat runs, not every such curve was filed as active; the % refers to the signal ratio). A digest of the protocol: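 Cells carrying a UAS-driven beta-lactamase reporter (GeneBLAzer FXR-UAS-bla HEK 293T) were plated and rested 5 h at 37 °C. Compounds in DMSO were added alongside chenodeoxycholic acid agonist at 50 uM final and left 16 h at 37 °C before FRET substrate readout.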
Sequence of Bile acid receptor (Homo sapiens) (Q96RI1 whole entry, looked up): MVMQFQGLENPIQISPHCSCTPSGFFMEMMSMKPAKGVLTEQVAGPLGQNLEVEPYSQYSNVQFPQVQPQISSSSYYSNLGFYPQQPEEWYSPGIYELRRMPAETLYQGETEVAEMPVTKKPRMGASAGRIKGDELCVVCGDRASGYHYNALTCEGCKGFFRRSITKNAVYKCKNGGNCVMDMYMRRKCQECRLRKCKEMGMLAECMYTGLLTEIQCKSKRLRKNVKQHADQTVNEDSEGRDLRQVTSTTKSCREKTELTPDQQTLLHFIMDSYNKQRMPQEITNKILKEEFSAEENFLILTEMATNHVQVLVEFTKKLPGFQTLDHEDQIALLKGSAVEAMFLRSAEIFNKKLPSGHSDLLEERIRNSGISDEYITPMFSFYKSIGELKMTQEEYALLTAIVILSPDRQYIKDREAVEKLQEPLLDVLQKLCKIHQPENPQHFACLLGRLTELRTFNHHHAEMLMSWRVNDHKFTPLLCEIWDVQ

“And” between values parts separate entries of the source, which are not always exact repeats. Identical values can stand only once. Records with an inconclusive call do not appear. Some structures have more than one record in an assay (separate samples or runs), and their calls can disagree. The source made the active and inactive calls. Unless noted, the call rests on the fitted dose curve; in most records, active means well fitted curve in the direction sought with a large enough effect in the repeat runs; inconclusive means weak or mixed curves; inactive means no such curve, though single readings can be large; an effect the other way counts as inactive or inconclusive.

Sequence of Vitamin D3 receptor (Homo sapiens) (P11473 whole entry, looked up): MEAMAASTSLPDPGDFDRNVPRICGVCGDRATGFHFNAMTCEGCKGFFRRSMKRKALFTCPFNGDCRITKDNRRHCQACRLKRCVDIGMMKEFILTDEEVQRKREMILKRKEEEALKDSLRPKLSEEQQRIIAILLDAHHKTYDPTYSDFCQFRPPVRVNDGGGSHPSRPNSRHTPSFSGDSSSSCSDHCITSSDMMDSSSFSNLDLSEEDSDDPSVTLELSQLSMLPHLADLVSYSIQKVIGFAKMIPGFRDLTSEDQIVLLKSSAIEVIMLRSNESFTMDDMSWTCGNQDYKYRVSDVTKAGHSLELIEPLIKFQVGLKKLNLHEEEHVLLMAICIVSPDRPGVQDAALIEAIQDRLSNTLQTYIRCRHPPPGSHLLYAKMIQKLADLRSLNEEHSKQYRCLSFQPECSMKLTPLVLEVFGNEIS
Sequence of Retinoic acid receptor RXR-alpha (Homo sapiens) (P19793 whole entry, looked up): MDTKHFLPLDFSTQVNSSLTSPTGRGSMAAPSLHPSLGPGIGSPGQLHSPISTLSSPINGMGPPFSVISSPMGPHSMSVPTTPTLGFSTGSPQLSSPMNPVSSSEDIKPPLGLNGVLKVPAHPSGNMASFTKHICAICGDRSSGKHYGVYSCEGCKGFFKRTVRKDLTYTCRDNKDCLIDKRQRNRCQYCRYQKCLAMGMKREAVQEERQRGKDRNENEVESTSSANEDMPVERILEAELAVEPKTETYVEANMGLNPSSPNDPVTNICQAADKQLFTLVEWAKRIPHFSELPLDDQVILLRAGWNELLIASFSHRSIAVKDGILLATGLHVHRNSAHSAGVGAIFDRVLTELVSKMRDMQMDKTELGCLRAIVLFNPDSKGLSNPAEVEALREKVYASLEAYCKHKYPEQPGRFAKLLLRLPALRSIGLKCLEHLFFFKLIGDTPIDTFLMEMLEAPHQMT

As to `CC1(C)C(C(=O)OC(C#N)c2cccc(Oc3ccccc3)c2)C1(C)C` (stereo not given), the Potency entry in test [1], in test [2], in [3], in test [4], in test [5] and in [6] was “inactive” throughout. Moreover, the Potency entry in [7], in test [9], in [10], in [11], in test [12] and in test [13] was “inactive” in each case. The Potency result in test [14], in [15] and in test [17] was “inactive” throughout. In addition, the compound was classed as inactive in test [8] and in test [18]. The Potency in test [16] is 48.9 µM (active).
With `[Cl-].[Cl-].[Cl-].[Fe+3]`, the Potency entry in test [1], in test [3], in [5], in test [7], in test [10] and in [11] was “inactive” each time. The Potency entry in test [12], in [13], in [14], in test [15], in test [17] and in test [19] was “inactive” throughout. In addition, the call in test [18] was inactive.
Regarding `CNC(=O)Oc1cccc2c1OC(C)(C)C2`, the Potency result in test [1], in test [2], in test [3], in [4], in [7] and in test [9] was “inactive” in each case. The Potency result in test [10], in test [11], in test [12], in test [13], in [14] and in [15] was “inactive” throughout. In addition, the Potency entry in [17] and in [19] was “inactive” each time. For the same compound, the result in [8] and in test [18] was inactive.
In the case of `CC1CC(=O)O1` (stereo not given), the Potency result in test [1], in [2], in test [3], in test [4], in [20] and in test [5] was “inactive” each time. The Potency result in test [6], in test [7], in [9], in [10], in test [11] and in test [13] was “inactive” in each case. The Potency result in test [14], in [15], in test [16], in test [17] and in [19] was “inactive” in each case. Further, the outcome in [8] and in test [18] was inactive.
With `OC(c1ccc(Cl)cc1)(c1cncnc1)c1ccccc1Cl` (stereo not given), the Potency entry in test [1], in [2], in [3], in test [4], in test [5] and in test [7] was “inactive” each time. The Potency entry in [9], in [10], in [11], in test [12], in test [13] and in [14] was “inactive” each time. In [17], the Potency result was “inactive”. In addition, the outcome in test [8] and in test [18] was inactive. Further, the Potency in test [15] is 15.6 µM (active) and inactive; in test [16], 4.4 µM (active) and 54.5 µM (active).
Take `CC(C)(c1ccccc1)c1ccc(O)c(C(C)(C)c2ccccc2)c1`: the Potency in test [1] was 21.7 µM (active) and 19.5 µM (active); in test [3], 34.3 µM (active) and 43.6 µM (active); in [5] it was 54.9 µM (active); in [9], 43.6 µM (active); in test [10] it was 19.3 µM (active) and 15.5 µM (active); in test [11], 30.6 µM (active) and 17.4 µM (active). Also, the Potency in test [12] is 21.7 µM (active) and 21.9 µM (active); in test [14] it was 27.3 µM (active) and 27.5 µM (active); in [15] it was 48.1 µM (active) and 30.6 µM (active); in [16], 19.2 µM (active) and 27.3 µM (active); in test [17], 12.2 µM (active) and 21.9 µM (active).
With `CCOP(=S)(OCC)OP(=S)(OCC)OCC`, the Potency result in [1], in test [2], in test [3], in test [4], in test [5] and in test [6] was “inactive” throughout. Further, the Potency result in [7], in test [10], in [11], in [12], in test [13] and in test [14] was “inactive” throughout. In addition, the Potency result in [15], in test [16] and in test [17] was “inactive” each time. In addition, the compound was called inactive in test [18].
